What was measured:
Test in all cases: DAPPL (digital affinity profiling via proximity ligation, sequencing); 10 mM Tris-HCl pH 7.5, 50 mM NaCl, 1 mM DTT, 4% glycerol, room temperature, 30 min; GST-TFs on glutathione beads, 16-mer random dsDNA library, 0.1% formaldehyde crosslink after washing; high values mean tight binding
Settings in all cases: protein: recombinant; tags: N-terminal GST; dsDNA, one strand shown
[1] = molecular target: T1, ERF (Homo sapiens, UniProt P50548 1-548)
T1 sequence: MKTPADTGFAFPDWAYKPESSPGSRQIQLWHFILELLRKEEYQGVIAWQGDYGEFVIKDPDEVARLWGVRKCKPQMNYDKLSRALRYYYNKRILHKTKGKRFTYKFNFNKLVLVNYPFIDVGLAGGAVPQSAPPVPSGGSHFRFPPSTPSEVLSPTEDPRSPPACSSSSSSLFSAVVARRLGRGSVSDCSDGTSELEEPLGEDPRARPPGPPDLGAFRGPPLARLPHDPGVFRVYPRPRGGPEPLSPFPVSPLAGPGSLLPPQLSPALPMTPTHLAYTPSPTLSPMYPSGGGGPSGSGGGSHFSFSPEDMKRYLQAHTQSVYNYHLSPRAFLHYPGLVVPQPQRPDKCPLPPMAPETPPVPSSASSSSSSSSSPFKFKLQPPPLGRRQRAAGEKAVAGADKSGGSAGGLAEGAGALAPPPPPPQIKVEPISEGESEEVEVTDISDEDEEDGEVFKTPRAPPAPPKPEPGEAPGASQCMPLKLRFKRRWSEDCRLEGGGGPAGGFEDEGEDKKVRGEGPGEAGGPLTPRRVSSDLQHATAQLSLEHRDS
In short: (§1)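 GST fusions of human transcription factors were expressed in yeast and captured with glutathione beads. Once given DNA barcodes and pooled alongside a tag-only sample, they were incubated for 30 min at room temperature with 200 nmole of a random double-stranded 16-mer DNA library in Tris/NaCl/DTT/glycerol buffer, then washed, crosslinked (0.1% formaldehyde), proximity-ligated, PCR-amplified and sequenced on an Illumina NextSeq500. The binding signal of each hexamer is its read frequency for a factor divided by its frequency for the tag-only sample.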

[2] = molecular target: T2, ETV3L (Homo sapiens, UniProt Q6ZN32 1-361)
T2 sequence: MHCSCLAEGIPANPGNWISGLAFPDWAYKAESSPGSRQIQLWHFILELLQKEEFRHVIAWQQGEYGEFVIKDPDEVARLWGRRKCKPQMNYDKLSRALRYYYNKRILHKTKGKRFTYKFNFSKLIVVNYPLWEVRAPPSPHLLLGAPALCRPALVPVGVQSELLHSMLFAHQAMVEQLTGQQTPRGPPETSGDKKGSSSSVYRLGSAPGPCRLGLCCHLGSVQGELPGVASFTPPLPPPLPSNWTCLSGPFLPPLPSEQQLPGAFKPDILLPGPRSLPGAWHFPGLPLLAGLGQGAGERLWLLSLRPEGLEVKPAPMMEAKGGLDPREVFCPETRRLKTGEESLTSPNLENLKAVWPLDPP
In short: as §1

[3] = molecular target: T3, ETS2 (Homo sapiens, UniProt P15036 1-469)
T3 sequence: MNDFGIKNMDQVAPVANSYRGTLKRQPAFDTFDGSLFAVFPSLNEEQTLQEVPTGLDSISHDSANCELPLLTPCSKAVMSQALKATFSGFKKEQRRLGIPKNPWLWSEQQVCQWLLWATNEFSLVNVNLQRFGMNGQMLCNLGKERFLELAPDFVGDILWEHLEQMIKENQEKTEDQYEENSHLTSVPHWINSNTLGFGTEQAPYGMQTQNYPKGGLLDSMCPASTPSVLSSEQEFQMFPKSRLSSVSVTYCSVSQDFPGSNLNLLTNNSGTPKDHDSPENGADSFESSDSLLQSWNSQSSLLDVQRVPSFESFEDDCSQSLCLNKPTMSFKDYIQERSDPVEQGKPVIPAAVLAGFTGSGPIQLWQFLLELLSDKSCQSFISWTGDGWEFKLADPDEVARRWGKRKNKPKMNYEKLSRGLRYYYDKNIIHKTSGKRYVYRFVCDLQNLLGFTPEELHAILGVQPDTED
In short: as §1

[4] = molecular target: T4, SPDEF (Homo sapiens, UniProt O95238 1-335)
T4 sequence: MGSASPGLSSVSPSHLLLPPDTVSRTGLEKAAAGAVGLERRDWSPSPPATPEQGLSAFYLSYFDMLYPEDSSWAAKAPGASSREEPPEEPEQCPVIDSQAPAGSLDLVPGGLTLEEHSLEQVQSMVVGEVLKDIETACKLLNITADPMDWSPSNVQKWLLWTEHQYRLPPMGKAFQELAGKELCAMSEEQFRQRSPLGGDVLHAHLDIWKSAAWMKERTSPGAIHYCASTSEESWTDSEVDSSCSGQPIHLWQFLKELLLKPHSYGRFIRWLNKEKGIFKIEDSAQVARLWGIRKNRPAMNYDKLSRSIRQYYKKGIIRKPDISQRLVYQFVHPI
In short: as §1

[5] = molecular target: T5, ETV7 (Homo sapiens, UniProt Q9Y603 1-341)
T5 sequence: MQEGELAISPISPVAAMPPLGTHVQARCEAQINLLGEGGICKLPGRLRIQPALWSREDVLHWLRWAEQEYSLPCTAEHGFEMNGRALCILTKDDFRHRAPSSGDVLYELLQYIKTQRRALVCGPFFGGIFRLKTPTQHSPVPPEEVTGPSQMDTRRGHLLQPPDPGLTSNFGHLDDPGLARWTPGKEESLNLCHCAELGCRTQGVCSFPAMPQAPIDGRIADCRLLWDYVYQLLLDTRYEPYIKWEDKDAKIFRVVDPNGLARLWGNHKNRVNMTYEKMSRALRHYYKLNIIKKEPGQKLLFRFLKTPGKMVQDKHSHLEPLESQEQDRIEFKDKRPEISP
In short: as §1

[6] = molecular target: T6, ELF5 (Homo sapiens, UniProt Q9UKW6-2 1-255)
T6 sequence: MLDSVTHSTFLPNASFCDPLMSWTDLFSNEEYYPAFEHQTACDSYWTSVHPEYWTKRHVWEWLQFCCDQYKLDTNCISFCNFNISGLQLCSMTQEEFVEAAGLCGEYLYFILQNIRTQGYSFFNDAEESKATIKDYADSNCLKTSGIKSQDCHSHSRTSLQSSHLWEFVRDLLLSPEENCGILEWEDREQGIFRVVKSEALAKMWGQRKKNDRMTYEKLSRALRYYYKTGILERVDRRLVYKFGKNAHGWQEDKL
In short: as §1

[7] = molecular target: T7, ETV3 (Homo sapiens, UniProt P41162-2 1-143)
T7 sequence: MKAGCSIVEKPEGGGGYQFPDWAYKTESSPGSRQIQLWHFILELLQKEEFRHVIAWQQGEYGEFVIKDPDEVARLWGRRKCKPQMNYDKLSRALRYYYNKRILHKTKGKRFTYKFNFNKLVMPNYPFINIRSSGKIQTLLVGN
In short: as §1

[8] = molecular target: ETV6 (Homo sapiens, UniProt P41212 1-452)
ETV6, sequence (P41212 whole entry): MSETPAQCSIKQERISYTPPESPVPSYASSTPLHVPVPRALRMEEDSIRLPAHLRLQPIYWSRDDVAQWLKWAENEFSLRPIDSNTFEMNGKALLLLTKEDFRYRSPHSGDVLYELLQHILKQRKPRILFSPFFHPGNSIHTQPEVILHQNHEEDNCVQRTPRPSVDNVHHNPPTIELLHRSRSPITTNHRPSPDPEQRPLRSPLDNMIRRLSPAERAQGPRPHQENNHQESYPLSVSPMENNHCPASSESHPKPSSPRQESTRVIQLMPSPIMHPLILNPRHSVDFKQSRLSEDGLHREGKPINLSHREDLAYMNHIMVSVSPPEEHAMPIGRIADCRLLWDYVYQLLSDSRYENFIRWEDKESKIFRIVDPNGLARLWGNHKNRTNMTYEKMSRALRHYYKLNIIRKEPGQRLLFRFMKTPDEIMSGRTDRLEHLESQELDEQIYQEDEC
In short: as §1

| Sequence | binding signal [1] | binding signal [2] | binding signal [3] | binding signal [4] | binding signal [5] | binding signal [6] | binding signal [7] | binding signal [8] |
| --- | --- | --- | --- | --- | --- | --- | --- | --- |
| TCCCTT | 1.57 fold enrichment (6-mer frequency, TF over GST control) | 1.64 fold enrichment (6-mer frequency, TF over GST control) | 1.67 fold enrichment (6-mer frequency, TF over GST control) | 1.61 fold enrichment (6-mer frequency, TF over GST control) | 1.57 fold enrichment (6-mer frequency, TF over GST control) | 1.72 fold enrichment (6-mer frequency, TF over GST control) | 1.54 fold enrichment (6-mer frequency, TF over GST control) | 1.53 fold enrichment (6-mer frequency, TF over GST control) |
| AATAGG | 1.21 fold enrichment (6-mer frequency, TF over GST control) | 1.12 fold enrichment (6-mer frequency, TF over GST control) | 1.16 fold enrichment (6-mer frequency, TF over GST control) | 1.22 fold enrichment (6-mer frequency, TF over GST control) | 1.27 fold enrichment (6-mer frequency, TF over GST control) | 1.19 fold enrichment (6-mer frequency, TF over GST control) | 1.15 fold enrichment (6-mer frequency, TF over GST control) | 1.27 fold enrichment (6-mer frequency, TF over GST control) |
| ACACAT | 1.29 fold enrichment (6-mer frequency, TF over GST control) | 1.23 fold enrichment (6-mer frequency, TF over GST control) | 1.27 fold enrichment (6-mer frequency, TF over GST control) | 1.31 fold enrichment (6-mer frequency, TF over GST control) | 1.27 fold enrichment (6-mer frequency, TF over GST control) | 1.23 fold enrichment (6-mer frequency, TF over GST control) | 1.2 fold enrichment (6-mer frequency, TF over GST control) | 1.22 fold enrichment (6-mer frequency, TF over GST control) |
| TGGCAC | 1.21 fold enrichment (6-mer frequency, TF over GST control) | 1.2 fold enrichment (6-mer frequency, TF over GST control) | 1.14 fold enrichment (6-mer frequency, TF over GST control) | 1.12 fold enrichment (6-mer frequency, TF over GST control) | 1.18 fold enrichment (6-mer frequency, TF over GST control) | 1.05 fold enrichment (6-mer frequency, TF over GST control) | 1.19 fold enrichment (6-mer frequency, TF over GST control) | 1.16 fold enrichment (6-mer frequency, TF over GST control) |
| CATCTG | 1.35 fold enrichment (6-mer frequency, TF over GST control) | 1.23 fold enrichment (6-mer frequency, TF over GST control) | 1.24 fold enrichment (6-mer frequency, TF over GST control) | 1.23 fold enrichment (6-mer frequency, TF over GST control) | 1.33 fold enrichment (6-mer frequency, TF over GST control) | 1.23 fold enrichment (6-mer frequency, TF over GST control) | 1.17 fold enrichment (6-mer frequency, TF over GST control) | 1.11 fold enrichment (6-mer frequency, TF over GST control) |
| TTCATA | 1.19 fold enrichment (6-mer frequency, TF over GST control) | 1.23 fold enrichment (6-mer frequency, TF over GST control) | 1.15 fold enrichment (6-mer frequency, TF over GST control) | 1.1 fold enrichment (6-mer frequency, TF over GST control) | 1.12 fold enrichment (6-mer frequency, TF over GST control) | 1.15 fold enrichment (6-mer frequency, TF over GST control) | 1.16 fold enrichment (6-mer frequency, TF over GST control) | 1.14 fold enrichment (6-mer frequency, TF over GST control) |

Source: publication PMC7862700, “An all-to-all approach to the identification of sequence-specific readers for epigenetic DNA modifications on cytosine”
